A short description of assay [1]: anti-His antibody binders, primary screen, artefact control for SMM control protein annotation, biochemical, small-molecule microarray, 635 nm fluorescence (AID 1128).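 Note: score merges feature fluorescence with signal-to-noise for each printed compound spot.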 The settings on record: anti-His Alexa647 antibody binding, higher = more signal.
Assay [2] concerns Human papillomavirus type 1a E7 protein (residues 1-88). Put plainly: HPV1a E7 small-molecule binders, primary screen, biochemical, small-molecule microarray, residues 1-88, 635 nm (AID 1129). The settings on record: small-molecule microarray binding, fluorescence 635 nm; higher = more signal.
Assay [3] concerns the target Focal adhesion kinase 1 (Homo sapiens) (UniProt Q05397). Put plainly: small-molecule microarray binders of FAK, primary screen, biochemical, 635/667 nm fluorescence, BSA, DTT (AID 1130).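 Note: composite of spot emission at 667 nm and signal to noise over triplicate slides.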 To be noted: PTK2 binding, 635 nm fluorescence, higher = more signal.
Assay [4] concerns Fibrinogen (Alexa647-labelled). Put plainly: fibrinogen binders on compound microarrays, profiling panel, artefact control for SMM control-protein annotation, biochemical, small-molecule microarray, 635/667 nm fluorescence (AID 1131).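 Note: z-score merges 667 nm fluorescence with per-spot signal-to-noise over triplicate slides.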 The settings on record: fibrinogen-A647 binding fluorescence, higher = more signal.
Assay [5] addresses Follistatin (Homo sapiens) (UniProt P19883). The assay can be described thus: follistatin binders on small-molecule microarrays, primary screen, biochemical, small-molecule microarray, 635/667 nm fluorescence (AID 1132). To be noted: FST binding, 635 nm fluorescence, higher = more signal.
Assay [6] deals with Fibroblast growth factor 2 (Homo sapiens) (UniProt P09038). Put plainly: FGF2 binders on small-molecule microarrays, primary screen, biochemical, small-molecule microarray, 635/667 nm fluorescence (AID 1133). The settings on record: small-molecule microarray binding, FGF2, fluorescence 635/667; higher = more signal.
The nature of assay [7]: mitochondrial membrane potential change in A549 cells, profiling panel, cell-based, JC-1 fluorescence, basal, 24 h, 100 nL (AID 1138).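 Note: A549 lung adenocarcinoma cells under basal conditions with no added stimulus; test concentration not given here.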 To be noted: higher = more signal.
The test system of a further assay is Lefty1. Put plainly: Lefty1 binders on small-molecule microarrays, primary screen, biochemical, small-molecule microarray, 635/667 nm fluorescence (AID 1139). The settings on record: small-molecule microarray binding, fluorescence 635/667; higher = more signal.
Assay [8] concerns wheat germ agglutinin (Triticum aestivum), Alexa647-labelled. Put plainly: wheat germ agglutinin binders on compound microarrays, profiling panel, artefact control for SMM control-protein annotation, biochemical, small-molecule microarray, 635/667 nm fluorescence (AID 1140).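 Note: score merges 667 nm feature emission with signal to noise over triplicate slides.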 To be noted: WGA-A647 binding, 635 nm fluorescence, higher = more signal.
The target of assay [9] is Luciferin 4-monooxygenase (Photinus pyralis) (UniProt P08659). Put plainly: firefly luciferase enzyme inhibitors, primary screen, biochemical, luminescence, purified enzyme, 2006 set (AID 1141).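 Note: cell-free assay with purified firefly luciferase at 100 ng per well in PBS; test concentration not given here.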 The settings on record: SteadyGlo luminescence, 30 min, higher = more signal, called active from +8 up or from −8 down.
Assay [10] relates to Wnt5a (protein binding on small-molecule microarray). Put plainly: Wnt5a binders on small-molecule microarray, primary screen, biophysical, 635/667 nm fluorescence (AID 1142).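 Note: fluorescence read at 667 nm with signal to noise per printed feature.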 The settings on record: 635 nm fluorescence, higher = more signal.
Assay [11] can be described thus: cell viability in Huh7 cells, primary screen, cytotoxicity control for HCV replication inhibitor project, CellTiter-Glo luminescence, basal, 48 h (AID 1143).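 Note: Huh7 hepatoma cells carrying a hepatitis C replication reporter with no stimulus; test concentration not given here.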 The settings on record: Huh7 HCV replicon, higher = more signal, called active from +8 up or from −8 down. (Cellular ATP, detected with luciferase, serves as a proxy for viable cell number.)
Assay [12] can be described thus: P. aeruginosa biofilm formation inhibitors, primary screen, PAO1 strain, BacTiter-Glo luminescence, LB-PBS (AID 1144). The settings on record: 12 h, higher = more signal.
A short description of assay [13]: CREB reporter modulators without forskolin, primary screen, cell-based, PC12, CRE-LacZ reporter, unstimulated (AID 1145). The settings on record: no forskolin, luminescence, 4.5 h, higher = more signal, called active from +8 up or from −8 down.
The nature of assay [14]: CREB reporter modulators under forskolin, primary screen, cell-based, PC12, CRE-LacZ reporter, forskolin-stimulated (AID 1146).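 Note: PC12 cells with 6xCRE LacZ reporter stimulated by forskolin 10 µM; beta-galactosidase reporter signal reflecting CREB driven transcription.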 The settings on record: luminescence, 4.5 h, higher = more signal, called active from +8 up or from −8 down.
Assay [15] addresses Streptavidin (Streptomyces avidinii) (UniProt P22629). Put plainly: streptavidin binders on small-molecule microarray, primary screen, artefact control for SMM compound annotation, biophysical, 635/667 nm fluorescence (AID 1147).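 Note: signal reflects streptavidin binding to arrayed compounds as a control protein.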 The settings on record: streptavidin binding, higher = more signal.
Assay [16] is described as follows: small-molecule binders of probe aInhba, primary screen, biochemical, small-molecule microarray, 635/667 nm fluorescence (AID 1148).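 Note: score merges 667nm spot fluorescence with signal-to-noise for antibody binding to printed compounds.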 To be noted: higher = more signal.
In assay [17] the target is Torsin-1A (Homo sapiens) (UniProt O14656). Put plainly: torsin A binders from cell lysate, primary screen, small-molecule microarray, wild-type, 635/667 nm (AID 1149). The settings on record: COS7 hTOR1A-WT lysate, 635 nm fluorescence, higher = more signal.
The target is the same in assay [18]. The assay can be described thus: small-molecule binders of mutant TOR1A in lysate, primary screen, cell lysate, small-molecule microarray, COS7 lysate, 635/667 nm fluorescence (AID 1150).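 Note: score pools 667 nm emission and signal to noise measuring lysate protein binding.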 The settings on record: COS7 hTOR1A mutant lysate, 635 nm fluorescence, higher = more signal.
In assay [19] the test system is Sonic hedgehog protein (Shh). The assay can be described thus: small-molecule binders of Shh protein, primary screen, biochemical, small-molecule microarray, 635/667 nm fluorescence (AID 1151).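 Note: Shh protein binding to compounds spotted on small-molecule microarray slides; score combines spot fluorescence intensity with signal-to-noise across triplicate slides.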 To be noted: small-molecule microarray binding, 635 nm fluorescence; higher = more signal.

The structures appear in SMILES notation. Calls of active or inactive are those of the source. Unless noted, the rule behind the calls is not given here.

Sequence of Focal adhesion kinase 1 (Homo sapiens) (Q05397 whole entry, looked up): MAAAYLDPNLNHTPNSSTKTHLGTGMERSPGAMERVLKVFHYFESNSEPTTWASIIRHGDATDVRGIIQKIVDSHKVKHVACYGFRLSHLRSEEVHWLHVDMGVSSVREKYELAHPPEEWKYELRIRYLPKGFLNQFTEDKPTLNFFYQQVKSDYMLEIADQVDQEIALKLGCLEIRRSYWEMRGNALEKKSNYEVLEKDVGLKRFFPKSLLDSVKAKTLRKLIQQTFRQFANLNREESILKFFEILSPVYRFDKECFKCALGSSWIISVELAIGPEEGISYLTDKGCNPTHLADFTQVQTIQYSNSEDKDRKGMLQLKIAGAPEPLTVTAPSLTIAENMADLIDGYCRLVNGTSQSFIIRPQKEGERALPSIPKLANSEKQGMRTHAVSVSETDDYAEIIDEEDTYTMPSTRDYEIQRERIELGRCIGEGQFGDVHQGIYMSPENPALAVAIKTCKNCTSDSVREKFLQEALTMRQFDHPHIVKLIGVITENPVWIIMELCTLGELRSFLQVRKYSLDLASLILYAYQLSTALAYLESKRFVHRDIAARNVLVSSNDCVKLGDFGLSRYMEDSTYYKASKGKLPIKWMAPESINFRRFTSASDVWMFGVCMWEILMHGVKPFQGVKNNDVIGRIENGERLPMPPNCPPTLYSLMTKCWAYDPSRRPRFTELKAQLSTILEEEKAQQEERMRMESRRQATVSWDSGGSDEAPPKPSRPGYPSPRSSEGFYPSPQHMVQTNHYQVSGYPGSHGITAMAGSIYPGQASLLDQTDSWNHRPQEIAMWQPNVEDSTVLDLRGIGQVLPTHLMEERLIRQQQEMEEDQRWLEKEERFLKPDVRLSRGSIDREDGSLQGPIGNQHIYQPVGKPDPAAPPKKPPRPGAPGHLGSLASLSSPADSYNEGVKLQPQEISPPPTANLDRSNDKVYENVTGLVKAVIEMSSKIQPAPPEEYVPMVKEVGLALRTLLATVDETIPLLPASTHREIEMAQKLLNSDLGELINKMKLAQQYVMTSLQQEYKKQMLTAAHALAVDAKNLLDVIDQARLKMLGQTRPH
Sequence of Luciferin 4-monooxygenase (Photinus pyralis) (P08659 whole entry, looked up): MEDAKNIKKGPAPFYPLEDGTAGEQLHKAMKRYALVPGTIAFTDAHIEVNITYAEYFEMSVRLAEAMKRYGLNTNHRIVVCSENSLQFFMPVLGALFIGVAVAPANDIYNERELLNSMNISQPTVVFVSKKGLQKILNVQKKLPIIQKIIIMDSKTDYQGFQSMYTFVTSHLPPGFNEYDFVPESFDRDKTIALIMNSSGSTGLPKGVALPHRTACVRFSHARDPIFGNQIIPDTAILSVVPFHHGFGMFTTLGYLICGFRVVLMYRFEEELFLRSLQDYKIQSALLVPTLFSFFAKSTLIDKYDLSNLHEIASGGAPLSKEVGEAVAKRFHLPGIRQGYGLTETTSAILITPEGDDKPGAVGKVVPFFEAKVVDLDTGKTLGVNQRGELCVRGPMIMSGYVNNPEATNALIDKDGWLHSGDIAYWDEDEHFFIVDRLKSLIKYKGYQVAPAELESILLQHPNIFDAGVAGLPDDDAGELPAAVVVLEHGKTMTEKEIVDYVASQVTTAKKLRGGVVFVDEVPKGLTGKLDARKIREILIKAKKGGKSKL
Sequence of Streptavidin (Streptomyces avidinii) (P22629 whole entry, looked up): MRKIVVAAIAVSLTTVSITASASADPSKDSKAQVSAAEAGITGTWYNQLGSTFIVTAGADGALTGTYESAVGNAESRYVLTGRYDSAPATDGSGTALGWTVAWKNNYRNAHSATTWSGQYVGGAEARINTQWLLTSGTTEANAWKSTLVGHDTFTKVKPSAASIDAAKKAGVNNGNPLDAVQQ
Sequence of Fibroblast growth factor 2 (Homo sapiens) (P09038 whole entry, looked up): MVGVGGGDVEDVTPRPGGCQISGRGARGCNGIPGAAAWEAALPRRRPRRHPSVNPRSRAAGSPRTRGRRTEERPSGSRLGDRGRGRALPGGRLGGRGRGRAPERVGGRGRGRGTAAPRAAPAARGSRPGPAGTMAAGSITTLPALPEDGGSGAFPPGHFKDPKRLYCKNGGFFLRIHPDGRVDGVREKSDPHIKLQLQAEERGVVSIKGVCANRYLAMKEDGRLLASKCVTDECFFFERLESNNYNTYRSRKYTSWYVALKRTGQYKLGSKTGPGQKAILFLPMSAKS
Sequence of Follistatin (Homo sapiens) (P19883 whole entry, looked up): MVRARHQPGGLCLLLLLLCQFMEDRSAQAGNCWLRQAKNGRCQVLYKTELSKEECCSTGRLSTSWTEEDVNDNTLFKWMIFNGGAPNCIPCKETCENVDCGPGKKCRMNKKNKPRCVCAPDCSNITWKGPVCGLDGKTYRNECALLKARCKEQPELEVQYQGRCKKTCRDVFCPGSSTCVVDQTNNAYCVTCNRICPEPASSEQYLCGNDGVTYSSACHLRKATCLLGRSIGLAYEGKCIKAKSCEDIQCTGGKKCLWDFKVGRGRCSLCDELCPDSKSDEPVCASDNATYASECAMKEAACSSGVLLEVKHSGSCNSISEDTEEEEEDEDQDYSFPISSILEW
Sequence of Torsin-1A (Homo sapiens) (O14656 whole entry, looked up): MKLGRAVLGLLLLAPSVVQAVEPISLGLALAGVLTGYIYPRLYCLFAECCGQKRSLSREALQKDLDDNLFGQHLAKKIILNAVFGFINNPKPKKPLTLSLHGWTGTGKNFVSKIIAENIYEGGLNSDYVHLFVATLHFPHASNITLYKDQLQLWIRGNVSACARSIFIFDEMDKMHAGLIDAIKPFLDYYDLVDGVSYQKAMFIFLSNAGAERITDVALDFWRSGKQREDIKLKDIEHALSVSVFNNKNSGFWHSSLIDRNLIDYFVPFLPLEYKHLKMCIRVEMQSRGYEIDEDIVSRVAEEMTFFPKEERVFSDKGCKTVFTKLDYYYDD

For the compound `COc1cccc([C@H]2Oc3ccc(OC)cc3C(=NO[C@@H](C)c3cn([C@H](CO)Cc4ccccc4)nn3)[C@@H]2O)c1`, the composite z-score in [1] is -2.13; in [2], -0.92; in assay [3] it was -0.104; in [4] it was 0.778; in [5] it was -0.476; in assay [6] it was 0.109. The composite z-score in the assay on Lefty1 was 0.102; in assay [8] it was 0.305; in assay [10] it was -0.353; in assay [15] it was 0.326; in assay [16] it was -0.0986; with Torsin-1A (Homo sapiens) [17], -0.44. In addition, the composite z-score with Torsin-1A (Homo sapiens) [18] is -0.137; in assay [19], -0.243. The z-score is -1.09 in assay [7]; -0.0592 (inactive) in assay [9]; -0.404 (inactive) in assay [11]; 0.0128 (inactive) in assay [12]; 6.77 (inactive) in assay [13]; 0.661 (inactive) in assay [14].

`O=C(NN=C1C[C@@H](O)[C@@H](O)[C@@H]2[C@@H]3C(=O)N(C4CCCCC4)C(=O)[C@@H]3CC[C@H]12)OCc1ccccc1`: the composite z-score is -0.156 in assay [1]; -0.387 in [2]; -0.132 in [3]; -0.195 in [4]; -0.516 in assay [5]; -0.443 in assay [6]. Besides, the composite z-score was -0.422 in the assay on Lefty1; 0.505 in assay [8]; 0.476 in assay [10]; 0.0049 in assay [15]; -0.082 in assay [16]; 0.118 with Torsin-1A (Homo sapiens) [17]. The composite z-score was 0.416 in the assay with Torsin-1A (Homo sapiens) [18] and -0.554 in [19]. In addition, the z-score is 0.293 in assay [7]; -0.0704 (inactive) in assay [9]; 0.0552 (inactive) in assay [11]; -0.19 (inactive) in assay [12]; 0.338 (inactive) in assay [13]; -0.0351 (inactive) in assay [14].

`COC(=O)CC=C[C@H](C)[C@@H](OCc1cccc(Br)c1)[C@@H](C)[C@H](OC)C1CCCCC1`: the composite z-score was 0.0864 in [1]; -1.06 in assay [2]; -0.484 in assay [3]; -1.74 in assay [4]; 0.22 in assay [5]; -0.0877 in assay [6]. In addition, the composite z-score was 0.525 in the assay with Lefty1; 0.325 in assay [8]; -0.375 in [10]; -0.243 in [15]; -0.128 in assay [16]; 0.312 with Torsin-1A (Homo sapiens) [17]. The values for the composite z-score (with Torsin-1A (Homo sapiens) [18]; in assay [19]) were -0.119 and 0.341, respectively. Also, the z-score in [7] is 1.74; in [9], -3.27 (inactive); in assay [11], 0.137 (inactive); in assay [12], 0.781 (inactive); in [13], -1.05 (inactive); in assay [14], -1.25 (inactive).

For `Cc1cc2c(nc1C)CCCCN2CC(C)ON=C[C@@H](C)[C@H](OCc1ccccc1)C(C)C` (stereo not given in full), the composite z-score in [1] is 1.92; in assay [2], -0.598; in [3], -0.69; in assay [4], -2.1; in [5] it was -1.88; in assay [6] it was -1.78. Also, the composite z-score in the assay with Lefty1 is -0.913; in assay [8], -0.765; in assay [10], -0.918; in assay [15] it was -1.88; in assay [16], -0.26; with Torsin-1A (Homo sapiens) [17] it was -3.92. Also, the composite z-score with Torsin-1A (Homo sapiens) [18] was -1.34; in assay [19] it was -0.436. For the same compound, the z-score in assay [7] is -1.26; in assay [9], -0.29 (inactive); in assay [11], -4.86 (inactive); in assay [12], 0.207 (inactive); in assay [13], 2.44 (inactive); in assay [14], 0.676 (inactive).

Take `CCc1cc2c(nc1CC)CCN(CCC(C)=NOC[C@H]1O[C@H](c3ccccc3)C=C[C@@H]1Oc1ccc(OC)cc1)C2`: the composite z-score in assay [1] is 0.287; in [2], -0.121; in assay [3], -0.0388; in [4], 0.0851; in assay [5], 0.209; in [6], -0.155. Also, the composite z-score is 0.568 in the assay on Lefty1; -0.0263 in assay [8]; -0.363 in assay [10]; 2.21 in assay [15]; -0.0093 in [16]; 0.15 with Torsin-1A (Homo sapiens) [17]. In addition, the values for the composite z-score (with Torsin-1A (Homo sapiens) [18]; in [19]) were 0.274 and 0.839, respectively. In addition, the z-score in [7] was 1.51; in [9], 0.698 (inactive); in assay [11] it was -4.11 (inactive); in [12], -1.57 (inactive); in assay [13], 5.73 (inactive); in assay [14], 0.28 (inactive).

The values are drawn from PubChem BioAssay.
